Assay [1] addresses Lysosomal acid glucosylceramidase (Homo sapiens) (UniProt P04062). As to the kind of experiment: Glucocerebrosidase-p2 (AID 348; in the data active = potency below about 10 µM; note: potency is the fitted concentration of half-maximal effect). To be noted: purified GBA, blue fluorogenic substrate, 40 min. The gist of the method:
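Compounds titrated from 0.6 nM upwards against 0.2 nM enzyme in pH 5.9 citric acid/KH2PO4, taurocholate, tween-20; blue fluorogenic substrate 80 uM, 40 min room temperature, stopped and read Ex 365/Em 440 for AC50.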

The nature of assay [2]: AP1 Signaling Pathway (AID 357; active = well fitted curve in either direction with a large enough effect, not every such curve was filed as active;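 note: ME-180 reporter cells stimulated with EGF at its EC50 level; % is set by controls: 0 for no effect and ±100 for the full control effect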). To be noted: ME-180 AP-1-bla reporter, EGF-induced, beta-lactamase ratio, 5 h; at 7.69 µM (top of the series) unless noted. The gist of the method: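 Beta-lactamase reporter under AP-1 response element, ME-180 background. Stimulus: EC50 EGF. Compound exposure 5 h, 37 °C. Detection: CCF4, 2.5 h RT, 460/530 nm. Values: AC50 from titration.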

The target of assay [3] is Cytochrome P450 1A2 (Homo sapiens) (UniProt P05177). As to the kind of experiment: p450-cyp1a2 (AID 410; calls by dose curve; note: potency is the fitted concentration of half-maximal effect). To be noted: recombinant CYP1A2, luciferin-ME demethylation, luminescence; series mostly up to 57 µM. In outline:
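20nM CYP1A2 with 100uM Luciferin-ME (at Km) in 100mM KPO4; compound preincubated 10 min, NADPH regeneration added, 60 min at room temperature. Luciferin quantified by luminescence after detection reagent; normalized to 57 uM furafylline.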

The nature of assay [4]: NFAT Signaling Pathway (AID 444; active = well fitted curve in either direction with a large enough effect, not every such curve was filed as active;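 note: carbachol stimulus at about its EC50 of 1 µM final; % is set by controls: 0 for no effect and ±100 for the full control effect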). To be noted: Jurkat NFAT-bla M1, carbachol, beta-lactamase ratio, 5 h; at 7.69 µM (top of the series) unless noted. The gist of the method:
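Jurkat cells carrying an NFAT-driven β-lactamase reporter and co-transfected muscarinic M1 receptor were treated with compound plus carbachol (1 uM final, an EC50 level) for 5 h at 37 °C. CCF4 loading followed for 1 h at RT; 460/530 nm ratio gave %activity.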

A short description of assay [5]: Stat Signaling Pathway (AID 446; active = well fitted curve in either direction with a large enough effect, not every such curve was filed as active;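 note: ME-180 cervical cancer cells given 40 pM IL-6 alongside compound; SIE-controlled beta-lactamase reporter measured as 460/530 nm FRET emission ratio; % is set by controls: 0 for no effect and ±100 for the full control effect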). Particulars: ME-180 SIE beta-lactamase reporter, IL-6 stimulated, 5 h; at 7.69 µM (top of the series) unless noted. In outline: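 Screening format detects activators and inhibitors alike: ME-180 SIE-bla cells stimulated at 40 pM IL-6 for 5 hrs with compound, then dual-emission beta-lactamase read at 405 nm excitation.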
The target of assay [6] is Glucocorticoid receptor (Homo sapiens) (UniProt P04150). Kind of assay: GR-GFP Redistribution (AID 450;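 active = compounds whose dose series gives a full or clear partial fitted curve of increased nuclear translocation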; note: potency is the fitted concentration of half-maximal effect). To be noted: U2OS GR-GFP nuclear translocation, laser cytometry, 2 h.
Chain of Glucocorticoid receptor (Homo sapiens) (P04150 whole entry, looked up, the tested form may be a part): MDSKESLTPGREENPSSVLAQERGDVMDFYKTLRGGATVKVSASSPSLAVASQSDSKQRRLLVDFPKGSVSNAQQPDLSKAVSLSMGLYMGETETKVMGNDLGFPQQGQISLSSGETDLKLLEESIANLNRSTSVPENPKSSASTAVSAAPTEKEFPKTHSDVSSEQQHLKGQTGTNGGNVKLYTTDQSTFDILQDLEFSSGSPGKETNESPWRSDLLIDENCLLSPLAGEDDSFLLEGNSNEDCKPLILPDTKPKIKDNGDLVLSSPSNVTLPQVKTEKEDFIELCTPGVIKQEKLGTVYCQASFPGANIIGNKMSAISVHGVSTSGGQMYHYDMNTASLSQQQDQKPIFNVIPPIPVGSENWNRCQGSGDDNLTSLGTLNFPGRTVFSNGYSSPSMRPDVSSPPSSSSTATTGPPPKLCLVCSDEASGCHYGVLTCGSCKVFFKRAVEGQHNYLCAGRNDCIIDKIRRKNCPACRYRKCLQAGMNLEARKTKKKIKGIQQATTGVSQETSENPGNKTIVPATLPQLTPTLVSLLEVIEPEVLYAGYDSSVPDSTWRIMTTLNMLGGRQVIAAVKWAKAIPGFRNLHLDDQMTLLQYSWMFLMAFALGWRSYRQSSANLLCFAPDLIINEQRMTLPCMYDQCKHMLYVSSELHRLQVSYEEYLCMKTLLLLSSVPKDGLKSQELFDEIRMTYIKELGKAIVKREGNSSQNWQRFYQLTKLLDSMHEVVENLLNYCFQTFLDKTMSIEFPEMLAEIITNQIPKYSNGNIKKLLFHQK
The target is the same in assay [7]. Kind of assay: GR-EFC Redistribution (AID 451; calls by dose curve; note: potency is the fitted concentration of half-maximal effect). To be noted: CHO-K1 GR-EFC translocation, beta-gal luminescence, 2 h. The gist of the method: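 CHO-K1 cells stably expressing nuclear-localized β-gal enzyme acceptor and GR fused C-terminally to the enzyme donor fragment; ligand-driven nuclear translocation restores β-gal by complementation. Compounds titrated up to 46 uM final, 2 h at 37 °C; luminescence read.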

For assay [8], the target named is Mitogen-activated protein kinase 10 (Mus musculus) (UniProt Q61831). As to the kind of experiment: JNK3 AlphaScreen Assay (AID 530; active = well fitted curve in either direction with a large enough effect, not every such curve was filed as active;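 note: kinase came from lysate of stimulated human HepG2 cells; signal reports phosphorylation of biotinylated GST-cJun 1-79 at Ser73 with 10 µM ATP; % is set by controls: 0 for no effect and ±100 for the full control effect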). Particulars: JNK3 lysate, c-Jun phosphorylation; series mostly up to 57.1 µM. The gist of the method: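 Inhibitors reduce antibody binding to phosphorylated biotin-cJun, lowering AlphaScreen luminescence. Lysates from HepG2 cells pre-activated by IL-1beta plus TNF-alpha supplied JNK3; compounds were titrated.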

The target of assay [9] is 3',5'-cyclic-AMP phosphodiesterase 4B (Homo sapiens) (UniProt Q07343). As to the kind of experiment: qHTS Assay for Inhibitors of PDE-IV (AID 607; active = well fitted activation curve with a large enough effect in the main read-out, with a control signal flat, not every such curve was filed as active; note: % of control where 0% means no effect). Particulars: HEK293 ACTOne CNG channel cells, membrane potential fluorescence; series mostly up to 22.9 µM. In outline: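 The readout is membrane depolarisation from a cAMP-sensing CNG channel, detected with a potential dye at ex 535/em 590. Cells were HEK293-derived (endogenous PDE-IV) at 1000 cells/well, titrated up to 22.9 uM final.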
Chain of 3',5'-cyclic-AMP phosphodiesterase 4B (Homo sapiens) (Q07343 whole entry, looked up): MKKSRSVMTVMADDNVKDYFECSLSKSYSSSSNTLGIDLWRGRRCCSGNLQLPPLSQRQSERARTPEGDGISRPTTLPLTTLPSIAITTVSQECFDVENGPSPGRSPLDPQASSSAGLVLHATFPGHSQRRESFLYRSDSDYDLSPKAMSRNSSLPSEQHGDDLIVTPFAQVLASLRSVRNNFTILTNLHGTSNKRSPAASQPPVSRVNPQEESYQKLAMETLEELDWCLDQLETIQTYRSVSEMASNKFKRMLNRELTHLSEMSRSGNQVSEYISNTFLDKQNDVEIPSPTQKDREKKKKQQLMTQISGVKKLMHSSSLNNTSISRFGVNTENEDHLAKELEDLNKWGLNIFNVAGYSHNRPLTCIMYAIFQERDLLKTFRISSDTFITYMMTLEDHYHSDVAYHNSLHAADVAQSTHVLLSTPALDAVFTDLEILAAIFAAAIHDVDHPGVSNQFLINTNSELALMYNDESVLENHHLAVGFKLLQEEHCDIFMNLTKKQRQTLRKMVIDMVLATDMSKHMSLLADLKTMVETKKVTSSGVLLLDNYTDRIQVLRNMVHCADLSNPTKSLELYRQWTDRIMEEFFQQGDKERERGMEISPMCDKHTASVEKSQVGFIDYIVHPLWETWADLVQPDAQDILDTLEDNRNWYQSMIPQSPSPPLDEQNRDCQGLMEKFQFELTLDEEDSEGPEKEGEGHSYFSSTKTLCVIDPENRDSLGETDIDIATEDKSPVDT

Assay [10] has as its target Cytochrome P450 3A4 (Homo sapiens) (UniProt P08684). As to the kind of experiment: qHTS Assay for Activators of Cytochrome P450 3A4 (AID 885). Note: nearly all actives have a fitted effect of over 65% in size. To be noted: recombinant CYP3A4, Luciferin-PPXE luminescence, 60 min; series mostly up to 57.1 µM. The gist of the method: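 Steps: enzyme/substrate mix dispensed; compound added, 10 min RT; NADPH regeneration solution added, 60 min RT; luciferin detection buffer stops reaction; 20 min later luminescence measured.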

Assay [11] has as its target Cytochrome P450 2C19 (Homo sapiens) (UniProt P33261). Kind of assay: qHTS Assay for Inhibitors and Substrates of Cytochrome P450 2C19 (AID 899). Note: nearly all actives have a fitted effect of over 60% in size. Note: potency is the fitted concentration of half-maximal effect. To be noted: recombinant CYP2C19, luciferin-H EGE luminescence; series mostly up to 57.1 µM. In outline:
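In 50mM KPO4, the reaction held 5nM enzyme and KM-level (10uM) Luciferin-H EGE; it ran 60 min at 37C after NADPH regeneration and a 10 min compound preincubation. Luminescence values were scaled to 57uM ketoconazole as complete inhibition.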

The nature of assay [12]: Confirmation and Secondary Assay for Modulators of Hemoglobin Beta Chain Splicing at IVS2 654 locus (AID 910). Note: % of control where 0% means no effect. Particulars: HeLa EGFP-654 splicing reporter, GFP fluorescence, 48 h; series mostly up to 38.3 µM. In outline:
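HeLa cells stably carrying EGFP interrupted by mutant beta-globin IVS2-654 intron (CMV-driven) were treated with compound for 2 days at 37C; corrected splicing was scored as total peak GFP intensity per well (488 nm excitation, 500-520 nm emission).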

A short description of assay [13]: qHTS Assay for Identification of Small Molecule Agonists for Hypoxia Response Element Signaling Pathway (AID 914; active = well fitted activation curve with a large enough effect in the signal ratio, with a control signal flat, not every such curve was filed as active; the % refers to the signal ratio; note: % of control where 0% means no effect). To be noted: ME-180 (cervical carcinoma) HRE-bla reporter, beta-lactamase ratio, CoCl2, 17 h; activation: stronger effect = higher value. The gist of the method: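 HRE-bla ME-180 cells with beta-lactamase reporter under hypoxia response element, compounds with EC50 CoCl2 for 17 hours at 37 C. CCF4 substrate, 460nm/530nm emission ratio gave %Activity; AC50 from titration series.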

Assay [14] can be described thus: Confirmation and Secondary Assay for Modulators of Hemoglobin Beta Chain Splicing at IVS2 705 locus (AID 930). Note: % of control where 0% means no effect. To be noted: HeLa EGFP-705 splicing reporter, GFP fluorescence, 48 h; series mostly up to 38.3 µM. The gist of the method: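 HeLa cells stably carrying EGFP interrupted by mutant beta-globin intron 2 (IVS2-705) treated 2 days at 37C with compound; 500 nM antisense PNA as control. Correct splicing read as total peak GFP intensity per well by laser-scanning cytometry.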

The nature of assay [15]: qHTS Assay for Lipid Storage Modulators (AID 1519; calls by dose curve). Particulars: Drosophila S3 cells, BODIPY lipid droplet/cell ratio, laser cytometry, cells loaded with oleic acid; for activity change, negative = inhibition: at 57.5 µM (top of the series). In outline:
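Cells seeded at 5,000 per well were treated with compounds over a concentration series and loaded with oleic acid (400 uM, as added). Lipid droplet fluorescence (488 nm excitation, 500-530 nm channel) was read by laser-scanning cytometry and normalized to 20 uM Triacsin C.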

The target of assay [16] is Ubiquitin carboxyl-terminal hydrolase 1 (Homo sapiens) (UniProt O94782). As to the kind of experiment: Inhibitors of USP1/UAF1: Pilot qHTS (AID 504865).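 Note: rhodamine fluorescence freed from ubiquitin-rhodamine substrate followed over time; top concentration of the series differs between compounds; % is set by controls: 0 for no effect and ±100 for the full control effect; nearly all actives have a fitted effect of over 35% in size.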 To be noted: purified USP1/UAF1, Ub-rhodamine cleavage fluorescence; series mostly up to 54.9 µM. In outline:
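USP1/UAF1 complex at 1 nM preincubated 15 min at room temperature with compound, then Ub-Rho substrate added at 150 nM final. Fluorescence (480/540 nm) read kinetically in 50 mM HEPES pH 7.8, 0.5 mM EDTA, 1 mM TCEP, 0.1 mg/ml BSA, 0.01% Tween-20.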

A short description of assay [17]: Primary qHTS for small molecule stabilizers of the endoplasmic reticulum resident proteome: Secreted ER Calcium Modulated Protein (SERCaMP) assay (AID 1508630). Note: % is set by controls: 0 for no effect and ±100 for the full control effect. Particulars: SH-SY5Y GLuc-SERCaMP (Gaussia luciferase released on ER calcium loss) secretion, thapsigargin, luminescence; series mostly up to 38.4 µM. In outline: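 GLuc-SERCaMP-expressing SH-SY5Y cells, pretreated 16 h with compound, are challenged with thapsigargin to empty ER calcium stores; after 4 h, coelenterazine is added directly to the medium and luminescence is imaged.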

The target in assay [18] is Dual specificity protein kinase CLK4 (Homo sapiens) (UniProt Q9HAZ1). Kind of assay: qHTS Assay for Inhibitors of CDC-like Kinase 4 (ADP-FP Assay) (AID 1795). Note: % is set by controls: 0 for no effect and ±100 for the full control effect; nearly all actives have a fitted effect of over 60% in size. Particulars: Transcreener ADP fluorescence polarization; series mostly up to 50 µM. The gist of the method: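 Recombinant Clk4 (6.25 nM) phosphorylated 100 uM RS repeat peptide with 1 uM ATP in 25 mM Tris pH 7.5, 10 mM MgCl2, 0.5 mM EGTA, 2.5 mM DTT, 0.01% Triton X-100 for 1 h. ADP was detected by Transcreener ADP2 competitive fluorescence polarization after 30 min at room temperature.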
Chain of Dual specificity protein kinase CLK4 (Homo sapiens) (Q9HAZ1 whole entry, looked up): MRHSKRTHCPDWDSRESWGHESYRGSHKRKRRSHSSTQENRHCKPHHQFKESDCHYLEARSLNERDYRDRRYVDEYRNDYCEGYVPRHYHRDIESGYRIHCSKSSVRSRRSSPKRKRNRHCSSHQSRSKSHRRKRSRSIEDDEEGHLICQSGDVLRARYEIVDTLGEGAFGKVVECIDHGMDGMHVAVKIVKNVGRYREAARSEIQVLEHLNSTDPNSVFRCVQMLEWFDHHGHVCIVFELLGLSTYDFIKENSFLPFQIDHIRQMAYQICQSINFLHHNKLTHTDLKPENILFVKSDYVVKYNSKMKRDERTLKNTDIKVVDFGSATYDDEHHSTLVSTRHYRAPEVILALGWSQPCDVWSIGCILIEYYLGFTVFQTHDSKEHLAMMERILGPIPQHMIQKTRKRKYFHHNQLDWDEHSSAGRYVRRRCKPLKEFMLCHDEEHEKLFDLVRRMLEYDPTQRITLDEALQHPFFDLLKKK

For assay [19], the target named is Cytochrome P450 3A4 (Homo sapiens) (UniProt P08684). As to the kind of experiment: qHTS Assay for Inhibitors and Substrates of Cytochrome P450 3A4 (AID 884). Note: % is set by controls: 0 for no effect and ±100 for the full control effect; nearly all actives have a fitted effect of over 50% in size. Particulars: recombinant CYP3A4, Luciferin-PPXE luminescence; series mostly up to 57.1 µM. The gist of the method: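 20 nM human CYP3A4 with 25 uM Luciferin-PPXE (at KM) in 200 mM KPO4, preincubated 10 min with compound; NADPH regeneration started a 60 min RT reaction. Luciferin detected by luminescence, normalized to 57 uM ketoconazole as full inhibition.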
Chain of Cytochrome P450 3A4 (Homo sapiens) (P08684 whole entry, looked up): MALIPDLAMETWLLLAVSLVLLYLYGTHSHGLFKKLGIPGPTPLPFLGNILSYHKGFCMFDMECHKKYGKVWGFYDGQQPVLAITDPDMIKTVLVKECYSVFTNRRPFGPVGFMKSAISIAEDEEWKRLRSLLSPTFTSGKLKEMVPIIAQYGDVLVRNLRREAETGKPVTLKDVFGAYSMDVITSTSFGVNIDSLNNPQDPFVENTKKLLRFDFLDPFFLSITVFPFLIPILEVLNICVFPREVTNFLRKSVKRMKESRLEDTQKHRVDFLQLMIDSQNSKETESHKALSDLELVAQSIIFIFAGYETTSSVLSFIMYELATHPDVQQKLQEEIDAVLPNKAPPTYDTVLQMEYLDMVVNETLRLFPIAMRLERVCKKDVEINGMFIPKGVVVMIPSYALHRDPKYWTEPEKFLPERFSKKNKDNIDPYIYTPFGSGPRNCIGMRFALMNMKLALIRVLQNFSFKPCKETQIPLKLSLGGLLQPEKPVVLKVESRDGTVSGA

The mark [20] stands for this setting: measured here: cell count channel max response.
The mark [21] stands for this setting: measured here: lipid channel max response.

Records with an inconclusive call do not appear. Active and inactive are the calls of the source. Unless noted, calls come from the whole dose curve; as a rule, active = well fitted curve in the direction sought with a large enough effect; inconclusive = small, poorly fitted or top-dose-only effect, or another doubt; inactive = no such curve, though single readings can be large; an effect the other way counts as inactive or inconclusive.

Chain of Lysosomal acid glucosylceramidase (Homo sapiens) (P04062 whole entry, looked up): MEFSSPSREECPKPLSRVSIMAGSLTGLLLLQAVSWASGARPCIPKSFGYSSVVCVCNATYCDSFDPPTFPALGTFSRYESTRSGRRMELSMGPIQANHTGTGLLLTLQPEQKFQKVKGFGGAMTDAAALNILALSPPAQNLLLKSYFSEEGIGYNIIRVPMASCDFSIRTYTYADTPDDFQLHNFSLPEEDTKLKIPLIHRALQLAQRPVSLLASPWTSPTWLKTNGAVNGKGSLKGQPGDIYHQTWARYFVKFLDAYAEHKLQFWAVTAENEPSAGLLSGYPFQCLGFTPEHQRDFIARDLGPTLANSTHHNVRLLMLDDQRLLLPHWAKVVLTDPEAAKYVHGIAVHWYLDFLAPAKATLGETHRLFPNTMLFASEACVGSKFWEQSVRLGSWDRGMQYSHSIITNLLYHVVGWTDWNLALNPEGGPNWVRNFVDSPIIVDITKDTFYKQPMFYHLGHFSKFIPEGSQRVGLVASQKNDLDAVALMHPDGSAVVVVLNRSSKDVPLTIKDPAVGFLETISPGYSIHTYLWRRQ
Chain of Cytochrome P450 1A2 (Homo sapiens) (P05177 whole entry, looked up): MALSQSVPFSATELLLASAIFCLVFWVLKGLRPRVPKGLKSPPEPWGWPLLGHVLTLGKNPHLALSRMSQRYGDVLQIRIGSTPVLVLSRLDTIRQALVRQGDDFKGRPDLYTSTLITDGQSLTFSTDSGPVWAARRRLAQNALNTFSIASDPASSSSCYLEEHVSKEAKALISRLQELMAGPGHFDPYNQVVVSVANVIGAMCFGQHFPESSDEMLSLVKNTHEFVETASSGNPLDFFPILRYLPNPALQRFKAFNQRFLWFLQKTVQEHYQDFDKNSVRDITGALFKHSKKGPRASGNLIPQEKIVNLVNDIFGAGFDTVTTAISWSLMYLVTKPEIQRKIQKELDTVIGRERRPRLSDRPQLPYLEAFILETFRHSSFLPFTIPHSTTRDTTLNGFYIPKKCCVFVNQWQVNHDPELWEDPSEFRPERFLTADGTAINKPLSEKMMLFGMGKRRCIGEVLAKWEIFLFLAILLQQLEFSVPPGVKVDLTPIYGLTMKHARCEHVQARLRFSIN
Chain of Ubiquitin carboxyl-terminal hydrolase 1 (Homo sapiens) (O94782 whole entry, looked up): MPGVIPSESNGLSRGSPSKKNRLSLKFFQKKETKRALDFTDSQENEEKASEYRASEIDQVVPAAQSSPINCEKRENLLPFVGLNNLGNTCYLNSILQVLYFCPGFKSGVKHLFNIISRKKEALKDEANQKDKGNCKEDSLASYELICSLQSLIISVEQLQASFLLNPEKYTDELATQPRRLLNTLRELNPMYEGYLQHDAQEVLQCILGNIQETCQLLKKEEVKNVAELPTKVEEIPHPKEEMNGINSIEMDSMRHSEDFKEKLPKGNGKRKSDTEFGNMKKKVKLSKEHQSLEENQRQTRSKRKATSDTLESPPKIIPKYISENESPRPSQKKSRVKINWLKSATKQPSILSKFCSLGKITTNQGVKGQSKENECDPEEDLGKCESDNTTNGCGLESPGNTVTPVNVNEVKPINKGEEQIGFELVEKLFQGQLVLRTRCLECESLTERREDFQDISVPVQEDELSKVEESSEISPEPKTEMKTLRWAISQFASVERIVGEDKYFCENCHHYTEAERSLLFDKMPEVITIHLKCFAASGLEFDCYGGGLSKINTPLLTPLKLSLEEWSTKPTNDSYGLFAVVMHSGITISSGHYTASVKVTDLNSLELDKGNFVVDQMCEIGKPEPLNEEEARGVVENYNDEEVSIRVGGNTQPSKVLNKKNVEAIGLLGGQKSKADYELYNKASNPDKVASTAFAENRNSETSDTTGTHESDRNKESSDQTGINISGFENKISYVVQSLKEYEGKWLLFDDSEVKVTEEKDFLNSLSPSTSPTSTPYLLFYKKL
Chain of Cytochrome P450 2C19 (Homo sapiens) (P33261 whole entry, looked up): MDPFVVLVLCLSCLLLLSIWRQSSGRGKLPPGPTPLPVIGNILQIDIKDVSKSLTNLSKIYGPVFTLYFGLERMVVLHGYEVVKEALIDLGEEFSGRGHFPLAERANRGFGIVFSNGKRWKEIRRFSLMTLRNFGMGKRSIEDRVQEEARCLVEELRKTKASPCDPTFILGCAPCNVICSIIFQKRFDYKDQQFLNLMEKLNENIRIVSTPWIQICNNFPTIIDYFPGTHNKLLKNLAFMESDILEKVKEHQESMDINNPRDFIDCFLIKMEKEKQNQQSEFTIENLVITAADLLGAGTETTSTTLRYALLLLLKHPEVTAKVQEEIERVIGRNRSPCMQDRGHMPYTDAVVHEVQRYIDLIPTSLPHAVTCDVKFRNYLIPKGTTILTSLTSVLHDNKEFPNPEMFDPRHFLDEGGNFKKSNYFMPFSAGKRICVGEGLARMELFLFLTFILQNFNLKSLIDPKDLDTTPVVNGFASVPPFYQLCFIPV

For the compound `COc1ccccc1CNc1ncncc1-c1cccc(C#N)c1`, the Potency was > 11.4 µM (inactive) in assay [1]; 10 µM (active) in [3]; > 46 µM (inactive) in [6]; > 46 µM (inactive) in [7]; 3.16 µM (active) in [11]. The figures for the activity change, negative = inhibition in [2], in assay [4] and in assay [15] were -6.51% (inactive), -5.86% (inactive) and 6.39% (inactive), respectively. Also, the activity, negative = inhibition in assay [5] was -0.225% (inactive). The call in [8], in [12] and in assay [14] was inactive. The Potency entry in assay [9], in [10], in assay [16] and in [17] was “inactive” throughout. The activation in assay [13] was -9.43% (inactive). In addition, the max response in assay [15] (setting [20]) is -8.3%; in [15] (setting [21]), 8.29%.

Regarding `COc1ccccc1-c1cncnc1NCc1cccnc1`, the Potency in [1] is > 11.4 µM (inactive); in assay [3], 6.31 µM (active); in [6] it was > 46 µM (inactive); in [7], > 46 µM (inactive); in assay [11], 3.16 µM (active). Also, the activity change, negative = inhibition in assay [2] was -10.2% (inactive); in [4], -4.56% (inactive); in assay [15], 7.04% (inactive). In assay [5], the activity, negative = inhibition was 4% (inactive). For the same compound, the compound was called inactive in assay [8], in assay [12] and in assay [14]. The Potency result in assay [9], in assay [10], in assay [16] and in [17] was “inactive” in each case. The max response is 11.1% in assay [15] (setting [20]) and 18.5% in assay [15] (setting [21]).

As for `COCCNc1ccnc(-c2ccccc2C(F)(F)F)n1`, the Potency in assay [1] is > 11.4 µM (inactive); in assay [3] it was 20 µM (active); in assay [6], > 46 µM (inactive); in assay [7], > 46 µM (inactive). Also, the figures for the activity change, negative = inhibition in assay [4] and in [15] were 9.65% (inactive) and 3.61% (inactive), respectively. Further, in assay [5], the activity, negative = inhibition is 8.97% (inactive). For the same compound, the outcome in assay [8] was inactive. Further, the Potency entry in assay [9], in assay [18], in assay [16] and in assay [17] was “inactive” each time. Also, the max response in [15] (setting [20]) was found to be 25.6%; in assay [15] (setting [21]), 29.2%.

As to `CS(=O)(=O)Nc1cccc(-c2cncnc2NCc2cccs2)c1`, the Potency in [1] is > 11.4 µM (inactive); in assay [3], 15.8 µM (active); in assay [6], > 46 µM (inactive); in assay [7], > 46 µM (inactive). Also, the activity change, negative = inhibition in assay [2] is 5.06% (inactive); in assay [4] it was 2.17% (inactive); in assay [15], 4.63% (inactive). Moreover, the activity, negative = inhibition in assay [5] was 12.4% (inactive). Also, the call in assay [8], in assay [12] and in [14] was inactive. Also, the Potency entry in [9], in assay [10], in [16] and in assay [17] was “inactive” each time. Also, the max response in assay [15] (setting [20]) was found to be 8.3%; in assay [15] (setting [21]), 16.7%.

For `CCNc1ncc2nc(C)c(=O)n(-c3ccc(OC)cc3)c2n1`, the Potency in assay [1] is > 11.4 µM (inactive); in assay [7] it was > 46 µM (inactive). The activity change, negative = inhibition in assay [2] was -29.8% (inactive); in [4], 14.3% (inactive); in assay [15], 4.59% (inactive). Besides, the activity, negative = inhibition in assay [5] was -9.6% (inactive). In assay [8], the compound was called inactive. The Potency entry in [19], in [11], in assay [18], in [16] and in assay [17] was “inactive” throughout. Moreover, in assay [13], the activation was -10.1% (inactive). The values for the max response in assay [15] (setting [20]) and in assay [15] (setting [21]) were 11.9% and 15%, respectively.

The record behind these values is PubChem BioAssay (NCATS).
